# Screens as filed in PubChem BioAssay.
# Pf Dd2 inh: blocks in vitro growth of P. falciparum Dd2 | P. falciparum Dd2 growth, SYBR Green, 72 h | Potency, µM (series often up to 28.9 µM), without a hit: at the top dose activity, negative = inhibition, most hits filed as inhibitors | 120,000 tested, 4.3% active | AID 1347417; active = well fitted inhibition curve with a large enough effect;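 also: plate controls were DMSO vehicle for no effect and reference drug for full effect; nearly all actives have a fitted effect of over 65% in size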
#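 Readout: SYBR Green fluorescence, 485 nm excitation, 535 nm emission, after ~16 h lysis at 37C. Before that, Dd2-infected red cells (2.5% hematocrit) grew 72 h with compound, 29 uM top final concentration.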
# The depositor's hits bear a star; i = inactive; [ ] = remark or other dose. The entries come from a sample that favours hits as a whole. Potency is read from the fitted curve at half-maximal effect.
SMILES,Pf Dd2 inh
CCCn1cc(S(=O)(=O)c2ccccc2)c(=O)c2cc(F)c(N3CCCCCC3)cc21,11µM*
CC(C)(C)OC(=O)N1CCC(c2c(C(=O)N3CCOCC3)cnn2-c2ccccc2Cl)CC1,-16%
COc1ccccc1NC(=O)c1cc2c(n1C)CCN(Cc1ccc(F)cc1)C2,-10%
CC(CCc1ccccc1)NC(=O)Cn1ncc2c3ccccc3n(Cc3cccc(Cl)c3)c2c1=O (centres undefined),-5%
CCOC(=O)N1CCc2c(sc(NCc3cccc(F)c3)c2C(=O)Nc2ccc(OC)cc2)C1,7.9µM*
COC[C@H]1NC(=O)CC[C@H]1C(=O)Nc1cc(C)ccc1OC,-14%
CCC(CC)C(=O)NC[C@@H]1C=C(C)[C@H](Cc2nc3ccccc3n2C)C[C@H]1C(C)C,11µM*
CC(C)(C)OC(=O)N1CC(NCc2ccccn2)C1,-1%[44.1 µM]
CNC(=O)c1ccc2c(c1)OCCN(c1cccc(OC(F)(F)F)c1)C2,11µM*
CCN1c2cc(C(=O)Nc3cccc(C)c3)ccc2C(=O)N2CCCCC21 (centres undefined),i
O=C(NCCc1ccc(Cl)cc1)c1ccc2c(c1)N(Cc1ccccc1)CCS2,1%
CCc1cnc(N)nc1N1CCC(N2CCOCC2)CC1,-16%
CCN(CC)C(=O)[C@@H]1CCCN1C1(C(=O)NC)COC1,17%[44.1 µM]
CCS(=O)(=O)Nc1ccc(C2(C(=O)NCc3ccc4c(c3)OCO4)CCCCC2)cc1,11µM*
Cc1cccc(Cn2c(SCc3ccc(C(=O)NC4CCCCC4)cc3)nc3ccncc32)c1,-16%
COc1ccccc1NC(=O)N1CCc2cc(OC)c(OC)cc2C1CNC(=O)c1ccco1 (centres undefined),7.1µM*
CCOc1ccc(C(=O)N2CCC[C@H]2c2nc(-c3ccc(OC)cc3)no2)cc1OCC,i
Cc1ccc(CN2C(=O)c3ccccc3Sc3ccc(C(=O)N4CCC5(CC4)OCCO5)cc32)cc1,8.9µM*
CC(C)(C)OC(=O)N1CCCCC1Cn1c(=O)[nH]c2cccnc21 (centres undefined),11%[44.1 µM]
NCC(=O)N1Cc2ccccc2CC2(CCN(CC3CCOCC3)C2)C1 (centres undefined),8.9µM*
CC(=O)N[C@@H]1CN(Cc2ccc(F)c(Br)c2)C[C@H]1CO,-26%
Cc1ccc(Cl)cc1NC(=O)N1CCC(Oc2ncccc2C(=O)N2CCOCC2)C1 (centres undefined),i
CC[C@H]1CN(C(=O)c2ccccc2)CC[C@H]1CC(=O)N1CCOCC1,-12%[44.1 µM]
COc1cc(OC)cc(C(=O)N2CCCN(c3cc(-c4ccc(C)c(C)c4)[nH]n3)CC2)c1,11µM*
CS(=O)(=O)c1oc(-c2ccc(F)cc2)nc1S(=O)(=O)c1ccc(Cl)cc1,10%
SMILES,Pf Dd2 inh
COc1ccc(CC(=O)N2CCc3nc(-c4ccc(Cl)cc4)nc(-c4ccccc4)c3C2)cc1,i
O=C1CO[C@H]2CN(Cc3ccc4c(c3)OCO4)C[C@H]2N1Cc1ccc(F)cc1,10µM*
COc1cncc(Nc2ncc(-c3cccnc3)c3c2OCC3)c1,-12%[44.1 µM]
CC1CCN(C(=O)c2ccc(-c3ccc(N4CCSCC4)nc3)cc2)CC1,i
COc1cccc(CNC(=O)Cn2cccc2-c2nc(-c3ccccc3)no2)c1OC,18%
Cc1ccc(CN(C)Cc2cccn2C)cc1,-9%[44.1 µM]
O=C(COc1cccc(-c2nnc3n2CCCC3)c1)NCc1ccccc1,i
COc1ccc(Nc2ncnc3onc(-c4ccc(Cl)cc4)c23)cc1Cl,16%
CCC1CN(C(=O)N2CCC(C(=O)NCCc3ccc(C)cc3)CC2)c2ccccc2O1 (centres undefined),i
COc1ccccc1C(=O)NCCSc1c(C)[nH]c2ccccc12,15%
Cc1ccc(Cn2c3ccccc3c3cnn(CC(=O)Nc4cc(Cl)ccc4C)c(=O)c32)cc1,12%
Cc1nc(NCC2CC2)ncc1C(=O)O,12%
O=C(NCCCN1CCOCC1)C1CCc2ncc(-c3ccsc3)n2C1 (centres undefined),21%
OC1(CN2CCN(c3cccc(C(F)(F)F)c3)CC2)CNCCOC1 (centres undefined),-11%
O=C(Cn1c(=O)c2c(n1Cc1ccccc1)CN(Cc1ccccc1)CC2)NCc1ccc(F)cc1,i
CCN1CCN(c2cc(C)c3cc(NC(=O)c4cccc(Cl)c4)ccc3n2)CC1,1.6µM*
Cc1c(C(=O)NCCN(C)C)oc2c1-c1nn(Cc3cccc(Cl)c3)cc1CC2,-7%
CCN(CC)c1ccc(C2Nc3ccccc3-c3cc(C)nn32)cc1 (centres undefined),-26%
O=C(CCc1ccc(=O)[nH]n1)N1CCC2(CCCNC2=O)C1 (centres undefined),-17%
Oc1c(C(Nc2ccccn2)c2ccccc2F)ccc2cccnc12 (centres undefined),1.1µM*
O=C1CN(C(=O)CCC(=O)N2CCCC(c3nc(C4CCOCC4)no3)C2)c2ccccc2N1 (centres undefined),-13%
COc1ccc2[nH]c(C(=O)N3CCC4(CC3)CC(O)CCO4)cc2c1 (centres undefined),11µM*
COc1ccc(Nc2cc(C(=O)NC3CCCC3)c3ccccc3n2)cc1,4%
Cc1ccc(Cl)cc1Nc1nn2c(=O)c3ccc(C(=O)NCc4cccs4)cc3nc2s1,i
Cn1cnc2cc(-c3ccc(F)cc3)cc(C(=O)NCCc3ccccn3)c21,14%[44.1 µM]
SMILES,Pf Dd2 inh
O=C(CN1C(=O)NC2(CCCCC2)C1=O)Nc1ccccc1,17%
CC(C)c1nnc(NC(=O)Cn2nc3c(cc2=O)CCCCC3)s1,-10%
COCCN1CCC(N2CCN(S(=O)(=O)c3ccc(C)c(F)c3)CC2)C1=O (centres undefined),-23%
COC[C@H]1NC(=O)CC[C@H]1C(=O)N1CCCc2ccccc21,4%
O=C(c1cc[nH]c1)N1CCN(c2nc3ccccc3s2)CC(O)C1 (centres undefined),7%
CCC(O)C1CCN(Cc2cnc(S(=O)(=O)CC)n2CCc2ccccc2)CC1 (centres undefined),i
COc1ccc(OC)c(NC(=O)Cn2nc3n(c2=O)CCCCC3)c1,17%
COc1ccc(CN2CCCC(c3nn(-c4ccc(Cl)cc4)c(=O)[nH]3)C2)cc1 (centres undefined),i
O=C1NCc2ccccc2CC12CCN(Cc1ccsc1)C2 (centres undefined),-1%
CN(C)c1ccc(CN2C[C@H](O)C[C@H]2c2nc(-c3ccc(C(F)(F)F)cc3)no2)cc1,23%[44.1 µM]
O=C(Cc1cccc(F)c1)N1CCC(N2CC3CC(C2)[C@H]2CCCC(=O)N2C3)CC1 (some centres undefined),-3%
COCC(=O)N[C@H]1CC[C@]2(C)CCC([C@H](C)C(=O)NCc3ccc4c(c3)OCO4)[C@H](O)[C@H]2[C@@H]1C (some centres undefined),-16%
CCN1c2cc(C(=O)NCc3ccc(SC)cc3)ccc2C(=O)N2CCCCC21 (centres undefined),-21%
COc1cc(=O)n2c(c1C(=O)Nc1ccccc1C)CCCC2,19%
O=C(NCC1(COc2cccnc2)C[C@@H](O)[C@@H](O)C1)c1cccnc1 (some centres undefined),21%[44.1 µM]
O=C1OC[C@@H]2CCN(Cc3ccccc3Cl)Cc3ccc(F)cc3N12,i
COc1cccc(Cn2c(C)c(CNC3CCCCC3)c(C(=O)O)c2C)c1,13%
Nc1cncc(-c2nccc(N3CCC(O)CC3)n2)c1,-11%
